Test results reported in PubChem BioAssay.
Activity calls are given as the source filed them. Cut-off read from the data, not from the text of the source, unless noted: active = inhibition above about 80%; inactive = the rest.

Experiments:
[1] = galactose survival enhancers in mitochondrial complex I cybrids – cell-based, galactose medium, ATP luminescence, primary screen (AID 1645843;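 active = z-score of at least 1.8 in each of two replicates, scored against plate mean and spread of sample wells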;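 note: positive z means more ATP and so rescue of galactose-driven cybrid death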); details: complex I mutant cybrid cells, 72 h, stronger effect = higher value
[2] = growth inhibition, single agent or in combination, cell-based, chromothripsis tumors, cisplatin or BGB combos (AID 1671449); details: LFS_MB_P medulloblastoma cells;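 note: cells exposed for 96 hours; 0% = vehicle DMSO and 100% = killing by high DMSO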
[3] = growth inhibition, single agent and combos, cell-based, chromothripsis tumors, cisplatin or BGB combos (AID 1671450); details: HDN33 neuroblastoma cells, stronger effect = higher value;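 note: cells exposed to compound for four days; 0% = vehicle DMSO and 100% = cell killing by high DMSO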
[4] = growth inhibition, single agents and combos, ICB984, cell-based, cisplatin or BGB combos, synergistic combos for chromothripsis tumors (AID 1671451; call rule not given here;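 note: cells exposed for 96 hours before readout; 0% = vehicle DMSO and 100% = killing by high DMSO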); details: ICB984 medulloblastoma cells, drug combinations, stronger effect = higher value
[5] = growth inhibition, single agents and combos, LFS_MB_1R, cell-based, cisplatin or BGB combos, synergistic combos for chromothripsis tumors (AID 1671452); details: LFS_MB_1R medulloblastoma cells, stronger effect = higher value;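 note: cells exposed for 96 hours before readout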
[6] = growth inhibition, single agents and combos, HTB85, cell-based, BGB or cisplatin IC20 combos, synergistic combos for chromothripsis tumors (AID 1671453); details: HTB85 osteosarcoma cells, drug combinations, stronger effect = higher value;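 note: cells exposed for 96 hours before readout; 0% = vehicle DMSO and 100% = high DMSO killing control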
[7] = growth inhibition, single agents and combos, CRL2098, cell-based, BGB or cisplatin IC20 combos, synergistic combos for chromothripsis tumors (AID 1671454); details: CRL2098 osteosarcoma cells, drug combinations, stronger effect = higher value;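 note: cells exposed for 96 h before readout; 0% = vehicle DMSO and 100% = killing by high DMSO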
[8] = growth inhibition, single agents and combos, HD-MB03, cell-based, BGB or cisplatin IC20 combos, synergistic combos for chromothripsis tumors (AID 1671455; in the data active = inhibition above about 83%;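 note: 0% = vehicle DMSO and 100% = high DMSO as cytotoxic control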); details: HD-MB03 medulloblastoma cells, stronger effect = higher value
[9] = growth inhibition, single agents and combos, UWB1.289, cell-based, BGB or cisplatin combos, synergistic combos for chromothripsis tumors (AID 1671456); details: UWB1.289 ovarian carcinoma cells, stronger effect = higher value;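 note: cells exposed to compound for four days; 0% = vehicle DMSO and 100% = killing by high DMSO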
[10] = growth inhibition, single agents and combos, LFS_MB_2R, cell-based, cisplatin combos, synergistic combos for chromothripsis tumors (AID 1671457); details: LFS_MB_2R medulloblastoma cells, stronger effect = higher value;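 note: cells exposed to compound for four days before readout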
[11] = growth inhibition, MDA-MB-436, cell-based, BGB or cisplatin combos, synergistic combos for chromothripsis tumors (AID 1671458; call rule not given here;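 note: cells exposed for 96 hours; 0% = vehicle DMSO and 100% = killing by high DMSO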); details: MDA-MB-436 breast carcinoma growth inhibition, drug combinations, stronger effect = higher value
[12] = UWB1.289_BRCA1 ovarian cancer growth, cell-based, BGB or cisplatin combinations (AID 1671459); details: UWB1.289 BRCA1 ovarian carcinoma, drug combinations, stronger effect = higher value
[13] = drug combination toxicity in non-malignant astrocytes – cell-based, BGB or cisplatin IC20 combos, cytotoxicity control for chromothriptic childhood tumor combination screen (AID 1671460); details: Human astrocytes, viability inhibition, drug combinations, at 0.5 µM, stronger effect = higher value;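 note: cells exposed to compounds for 96 hours before viability readout; 0% = vehicle and 100% = killing control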
[14] = BT084 cell growth, single and combined drugs, ICGC_MB145, cisplatin and BGB IC40 combos (AID 1671461); details: BT084 medulloblastoma cells, drug combinations, stronger effect = higher value;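 note: cells exposed to drugs for 96 hours; 0% = vehicle DMSO and 100% = high DMSO full killing control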
[15] = RCMB18 cell growth, single agent and combined, cisplatin and BGB IC40 combos (AID 1671462); details: RCMB18 medulloblastoma cells, stronger effect = higher value;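 note: cells exposed to compound for four days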
[16] = CRL1545 cell growth, single agent and combined, cisplatin and BGB IC20 combos (AID 1671464); details: CRL1545 osteosarcoma cells, stronger effect = higher value;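 note: cells exposed to compound for 96 hours before readout; 0% = vehicle DMSO and 100% = high DMSO killing control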
[17] = measured here: combination with BGB IC40, at 0.05 µM
[18] = measured here: with BGB IC20 combination, at 0.5 µM
[19] = measured here: with cisplatin IC20 combination, at 0.5 µM
[20] = measured here: combination with cisplatin, at 0.5 µM
[21] = measured here: combination with cisplatin, at 5 µM

COc1ccc(OC)c(-c2ccc3nc(C)ccc3c2)c1
z-score [1]: -1.14 (inactive)

CCn1nc(CC(C)C)cc1C(=O)N1CCC(n2cc(C(C)(C)O)nn2)CC1
z-score [1]: -0.53 (inactive)

O=c1ccn(C2CC(O)C(CO)O2)c(=O)[nH]1 (stereo unspecified)
inhibition ([2]; at 0.5 µM, stronger effect = higher value): -18.8% (inactive)
inhibition ([2]; measured here: combination with BGB IC20, at 0.005 µM): -7.41%
inhibition ([2]; measured here: combination with BGB IC40, at 0.005 µM): -27.4%
inhibition [2, 17]: -29.5%
inhibition ([2]; measured here: combination with cisplatin, at 0.5 µM, stronger effect = higher value): -37.9%
inhibition ([2]; measured here: combination with cisplatin, at 5 µM, stronger effect = higher value): -35.5%
inhibition ([3]; BGB combo, at 5 µM): -20.7%
inhibition ([3]; at 0.5 µM): -36.9% (inactive)
inhibition ([3]; cisplatin combo, at 5 µM): -20.7%
inhibition [3, 18]: -38.7%
inhibition [3, 19]: -41.3%
inhibition ([3]; single agent, at 5 µM): -10.1%
inhibition ([4]; BGB IC20 combo, at 0.005 µM): 4%
inhibition ([4]; BGB IC40 combo, at 0.005 µM): -31.4%
inhibition ([4]; BGB IC40 combo, at 0.05 µM): -22%
inhibition ([4]; at 0.5 µM): -20.1% (inactive)
inhibition ([4]; cisplatin combo, at 0.05 µM): -25.4%
inhibition ([4]; cisplatin combo, at 0.5 µM): -21.2%
inhibition ([4]; cisplatin combo, at 5 µM): -29.4%
inhibition ([4]; measured here: 5 uM single agent, at 5 µM): -22%
inhibition ([5]; at 0.5 µM): -29.6% (inactive)
inhibition [5, 17]: -35%
inhibition [5, 20]: -32.9%
inhibition [5, 21]: -47.4%
inhibition ([6]; at 0.5 µM): -20.1% (inactive)
inhibition ([6]; measured here: with BGB IC20, at 0.5 µM): -39.5%
inhibition ([6]; measured here: with BGB IC20, at 5 µM): -39.3%
inhibition ([6]; measured here: with cisplatin IC20, at 0.5 µM): -5.42%
inhibition ([6]; measured here: with cisplatin IC20, at 5 µM): -49.8%
inhibition ([6]; single agent, at 5 µM): -26.7%
inhibition ([7]; at 0.5 µM): -68.3% (inactive)
inhibition ([7]; measured here: combination with BGB at IC20, at 0.5 µM): -48.5%
inhibition ([7]; measured here: combination with cisplatin at IC20, at 0.5 µM): -72.4%
inhibition ([8]; at 0.5 µM): -3.73% (inactive)
inhibition ([8]; measured here: combo with BGB at IC20, at 0.5 µM): -8.35%
inhibition ([8]; measured here: combo with cisplatin at IC20, at 0.5 µM): -4.82%
inhibition ([9]; at 0.5 µM): 0.16% (inactive)
inhibition ([9]; measured here: inhibition with BGB combination, at 0.05 µM): -21%
inhibition ([9]; measured here: inhibition with cisplatin combination, at 0.05 µM): -1.45%
inhibition ([10]; at 0.5 µM): -20.5% (inactive)
inhibition [10, 20]: -18.3%
inhibition [10, 21]: -78.5%
inhibition ([11]; at 0.5 µM): -14.8% (inactive)
inhibition ([11]; measured here: BGB combination, at 0.5 µM): -6.54%
inhibition ([11]; measured here: BGB combination, at 5 µM): -25.5%
inhibition ([11]; measured here: cisplatin combination, at 0.5 µM): -29.1%
inhibition ([11]; measured here: cisplatin combination, at 5 µM): -17%
inhibition ([12]; BGB combination, concentration series, at 5 µM): -3.77%
inhibition ([12]; at 0.5 µM): 0.57% (inactive)
inhibition ([12]; cisplatin combination, concentration series, at 5 µM): 10.4%
inhibition [13]: 3.18% (inactive)
inhibition ([13]; measured here: combo with BGB IC20): -6.85%
inhibition ([13]; measured here: combo with cisplatin IC20): 4.49%
inhibition ([14]; at 0.5 µM): -24.6% (inactive)
inhibition ([14]; cisplatin combination, at 0.5 µM): -0.373%
inhibition ([14]; cisplatin combination, at 5 µM): 1.74%
inhibition ([14]; measured here: BGB IC40 combination 0.05 uM, at 0.05 µM): 26.6%
inhibition ([14]; single agent, at 5 µM): -10.6%
inhibition ([15]; at 0.5 µM): -15.4% (inactive)
inhibition ([15]; cisplatin combo, at 5 µM): 1.69%
inhibition ([15]; measured here: BGB IC40 combination, at 0.05 µM): 3.1%
inhibition [15, 20]: 9.29%
inhibition ([15]; single agent, at 5 µM): -204%
inhibition ([16]; at 0.5 µM): -20.7% (inactive)
inhibition [16, 18]: -5.72%
inhibition [16, 19]: -31.1%
inhibition ([16]; single agent, at 0.05 µM): -46.2%
inhibition ([16]; single agent, at 5 µM): -14.8%

CCn1cc(-c2cc(C(=O)N3CCCCCC3)c3cccc(C)c3n2)cn1
z-score [1]: 0.305 (inactive)
